Reference: PubChem BioAssay (Tox21)
Records with an inconclusive call do not appear. Where a call stands in place of a potency, no number is given. The source made the active and inactive calls. Calls follow the shape of the dose curve; as a rule, active = well fitted cell-killing curve with a large enough effect in the repeat runs; inconclusive = weak or mixed curves, or effect the other way; inactive = flat fitted curve, though single readings scatter.

Assay: qHTS RealTime-Glo MT Cell Viability Assay in HEK293 cells - 8 hour (AID 1224887); also: top concentration of the series differs between compounds; nearly all actives have a fitted effect of over 50% in size
Settings: RealTime-Glo luminescence; series mostly up to 76.8 µM; activity change, negative = cytotoxicity: at the top concentration
From the text: U.S. Tox21 Program National Center for Advancing Translational Sciences [NCATS] NIH Chemical Genomics Center [NCGC] U.S. Environmental Protection Agency [EPA] National Institutes of Environmental Health Sciences [NIEHS] National Toxicology Program [NTP] U.S. Food and Drug Administration [FDA] Tox21 Assay Overview: Measure of cell viability is critical in the cell-base assay. Analysis of cell viability is necessary for the characterization of cell responses to cytotoxic drugs and environmental stress. A RealTime-Glo MT Cell Viability Assay to monitor cell viability in real time of continues cell culture during 40 hours of compound treatment was used to screen Tox21 10K library compounds in Hek293 cells. The RealTime-Glo MT Cell Viability Assay is a nonlytic, homogeneous, bioluminescent method to measure cell viability in real time using a simple, plate-based method. The assay involves adding NanoLuc luciferase and a cell-permeant prosubstrate to cells in culture. Viable cells reduce the proprietary prosubstrate to generate a substrate for NanoLuc luciferase. This substrate diffuses from cells into the surrounding culture medium, where it is rapidly used by the NanoLuc Enzyme to produce a luminescent signal. The signal correlates with the number of viable cells, making the assay well suited for cytotoxicity studies.
Tox21 Assay Protocol Summary: The mixture of Hek293 cell suspension and reagents were dispensed at 600cells/6 ul/well in 1536-well tissue culture treated black solid bottom plates using a Multidrop dispenser. After the assay plates were incubated at a 37 C/5% CO2 incubator for 5 hours, 23 nL of compounds dissolved in DMSO, positive and negative controls was transferred to the assay plate by a pintool work station. The plates were incubated at 37 C for 40 hours. The luminescence intensity were measured at 0h, 8h, 16h, 24h, 32h and 40h time points using ViewLux plate reader during compound treatment.

Compound	activity change, negative = cytotoxicity	Potency
O=C(Oc1ccccc1)c1ccc(O)cc1	-2.73% (inactive)	
CCCCC(CC)COC(C)=O (stereo not given)		inactive
NCCc1ccc(O)c(O)c1		inactive
Oc1ccc2ccccc2c1		inactive
CCCCC(CC)COC(=O)CCCCCCCC(=O)OCC(CC)CCCC (stereo not given)	-3.86% (inactive)	
COC(=O)c1ccccc1O		inactive
CCc1ccccc1O	-9.16% (inactive)	
O=S(=O)(O)CCS		inactive
CC(C)(N=C=O)c1cccc(C(C)(C)N=C=O)c1		inactive
CCCCOCCO		inactive
Cc1cc(O)c2c(c1)C(=O)c1cc(O)cc(O)c1C2=O		inactive
Cc1cc(Cc2ccc(N)c(C)c2)ccc1N		inactive
COCC(=O)O		inactive
O=C1O[C@H](CO)[C@@H](O)[C@H](O)[C@H]1O		inactive
Nc1c(S(=O)(=O)O)cc(Br)c2c1C(=O)c1ccccc1C2=O	-0.135% [at 35.3 µM] (inactive)	
CC[Si](OC(C)=O)(OC(C)=O)OC(C)=O		inactive
Cc1ccc(C)c(C)c1		inactive
O=S(=O)(O)c1cc(S(=O)(=O)O)c2c(N=Nc3ccccc3)c(O)ccc2c1	-15.5% (inactive)	
Nc1cc(-c2ccncc2)c[nH]c1=O		inactive
NC(=O)NNc1ccccc1		inactive

Compound	activity change, negative = cytotoxicity	Potency
C=C(C)C(=O)OCCCCCCCCCCCC		inactive
CCOC(=O)/C=C\C(=O)OCC		inactive
CCCCCC/C=C/CCCCCCCC(=O)O		inactive
Cn1c([N+](=O)[O-])cnc1COC(N)=O		inactive
CC1Cc2ccccc2N1NC(=O)c1ccc(Cl)c(S(N)(=O)=O)c1 (stereo not given)		inactive
CC(=O)Nc1ccc(C(=O)O)cc1		inactive
CCCCCCC(C)(C)S		inactive
CC1(C)O[C@@H]2C[C@H]3[C@@H]4C[C@H](F)C5=CC(=O)CC[C@]5(C)[C@H]4[C@@H](O)C[C@]3(C)[C@]2(C(=O)CO)O1		inactive
C=CC(=O)OCCCCCCCC(C)C		inactive
c1ccc2[nH]cnc2c1		inactive
CC(C)Cc1ccccc1		inactive
CN(C)c1ccc(C(=N)c2ccc(N(C)C)cc2)cc1		inactive
CC1=CC[C@H]2C[C@@H]1C2(C)C		inactive
CCCCCCCCCCC=CC1CC(=O)OC1=O (stereo not given)		inactive
CCCCC(CC)COC(=O)/C=C\C(=O)OCC(CC)CCCC (stereo not given)	-22.9% (inactive)	
OCC1CCCO1 (stereo not given)		inactive
CCCCCCCCCC(=O)O		inactive
Clc1ccc(Cl)c(Cl)c1Cl		inactive
CC1=C(/C=C/C(C)=C/C=C/C(C)=C/CO)C(C)(C)CCC1		inactive
CNC[C@H](O)[C@@H](O)[C@H](O)[C@H](O)CO		inactive
